The whole screen tested about 69,000 compounds, of which about 8,600 (12%) showed an effect of 50% or more. The entries come from a sample that favours strong results as a whole.

This assay has as its system Plasmodium berghei. Description: Screen against P. berghei liver stage (PbLuc), transformed with Luciferase, at 10uM. The assay is classed as functional, HepG2. To be noted: tested at 10 uM.
Regarding `CC(C)CN(CC(O)c1ccc(F)cc1)C(=O)c1cnsn1` (stereo unspecified), the INHIBITION was -24.9%. As for `Cc1cc(CN2C[C@@H]3CC[C@H]2CN(C2Cc4ccccc4C2)C3)on1`, the INHIBITION came out at 64.5%. Then `Cc1nnc(CN2C[C@@H]3CC[C@H]2CN(C2Cc4ccccc4C2)C3)o1`, with 66.1%; and `CSCC(=O)N1C[C@@H]2CC[C@H]1CN(C1Cc3ccccc3C1)C2`, with -69.3%. Then `CCc1cc(CN2C[C@@H]3CC[C@H]2CN(C2Cc4ccccc4C2)C3)on1`, with 57.1%; and `CN(C)C(=O)N1C[C@@H]2CC[C@H]1CN(C1Cc3ccccc3C1)C2`, with -57.9%.

For the compound `Cc1noc(CN2C[C@@H]3CC[C@H]2CN(C2Cc4ccccc4C2)C3)n1`, the INHIBITION turned out to be 30.9%. As for `O=C(CO)N1C[C@@H]2CC[C@H]1CN(C1Cc3ccccc3C1)C2`, the INHIBITION came out at 25.4%.

On to `CCc1noc(CN2C[C@@H]3CC[C@H]2CN(C2Cc4ccccc4C2)C3)n1`, for which the INHIBITION turned out to be 12.8%.

Consider `COCCOCC(=O)N1C[C@@H]2CC[C@H]1CN(C1Cc3ccccc3C1)C2`, for which the INHIBITION is on record as -62.1%. Then `O=C(Cc1cccs1)N1CCc2nnc(COc3cncnc3)n2CC1`, with 47.5%; and `CN(C)S(=O)(=O)N1CCCCCC1c1cc(-c2ccc(F)cc2)no1` (stereo unspecified), with 38.4%.

Turning to `CN(C)c1ncccc1CNC(=O)N1CCCC1c1cccs1` (stereo unspecified), the INHIBITION is reported as 4.71%. For `Cc1noc(C)c1CN(Cc1ccccc1)C(C)CN1CCOCC1` (stereo unspecified), the INHIBITION is on record as 37.4%. Then `c1ccc2c(NCC3(N4CCOCC4)CCSC3)ncnc2c1` (stereo unspecified), with 94.5%; and `Cc1noc(C)c1C(=O)NCC(c1ccsc1)N(C)C` (stereo unspecified), with -38.7%; and `Cc1nn(-c2ccccn2)c2c1C(c1cnn(C)c1)SCC(=O)N2` (stereo unspecified), with 41.5%.

`CCCc1nc(Cn2c(=O)n(C)c3ccccc32)no1`: the INHIBITION is given as 29.4%. Turning to `COCCN1C(=O)CCC12CCN(C(=O)NC(C)C)CC2`, the INHIBITION is on record as -38.4%. For the compound `COc1c(C)cnc(CN2CCCC2Cn2nc(C)nc2C)c1C` (stereo unspecified), the INHIBITION was 27.6%.

For the compound `CC(C)NC(=O)C1Cc2nc(-c3ccsc3)sc2N1CC1CC1` (stereo unspecified), the INHIBITION stood at 23.3%. `COCC1COCCC12CCN(C(=O)CCc1ccccc1C)CC2` (stereo unspecified): the INHIBITION was -30.6%. For the compound `Fc1cccc(OC2CCN(CCn3cc4ccccc4n3)CC2)c1`, the INHIBITION is 75.2%. `COCC(=O)N1C[C@H]2CN(Cc3cccc(F)c3)C(=O)[C@H]2C1`: the INHIBITION is 50.9%. Then `Cc1n[nH]c(C)c1NC(=O)CN1CCN(c2nccs2)C(C)C1` (stereo unspecified), with 14.4%. As for `COC1(CNC(=O)c2ccc3nsnc3c2)CCSC1` (stereo unspecified), the INHIBITION is on record as -3.83%. With `CCc1nccn1CCCNc1nccc(-c2c(C)nn(C)c2C)n1`, the INHIBITION is given as 65.2%. Consider `COc1cc(F)c(S(=O)(=O)Nc2cnc(O)cc2C)cc1OC`, for which the INHIBITION was determined as -3.83%. As for `Cc1nccn1C1CCCN(C(=O)c2cc3c(F)cccc3[nH]2)C1` (stereo unspecified), the INHIBITION came to 42%. For the compound `CNC(=O)CCNC(=O)Nc1cccc(Cl)c1SC(F)F`, the INHIBITION came to 60.3%. Then `COCCNC(=O)[C@H]1CN(Cc2sccc2C)C[C@H]2OCC[C@@H]12`, with -4.88%.

On to `O=C(N1CCOCC1)N1CCc2ncnc(NC3CC3)c2CC1`, for which the INHIBITION came to 26.8%. Regarding `CCc1ncnc2c1CCN(CC(=O)N(C)C)CC2`, the INHIBITION amounted to 30.3%.

For `NC(=O)[C@H]1CCCN1C(=O)c1csc(-c2ccc(C(F)(F)F)cc2)n1`, the INHIBITION was -2.25%. Turning to `COc1ccc2c(c1)nc1n2[C@@H](CNC(=O)c2ccccn2)COC1`, the INHIBITION amounted to 7.53%. With `Cc1ncoc1C(=O)N1C[C@H]2CCC[C@@]2(COCC2CCOCC2)C1`, the INHIBITION is on record as 44.4%. On to `Cc1noc(C2CN(S(=O)(=O)C3CC3)Cc3ccnn3C2)n1` (stereo unspecified), for which the INHIBITION came to 34.6%.

In the case of `O=C(C1CCCC1)N1CCC(c2n[nH]c3nccnc23)CC1`, the INHIBITION is 51.5%.

For `O=C1[C@@H]2CN(c3ncccc3Cl)C[C@]2(C(=O)O)CN1CC1CC1`, the INHIBITION is 39.1%. Take `CCOC(=O)CNC(=O)c1cc(-c2ccccc2)nc2ncnn12`: the INHIBITION was -5.22%. Then `CC(=O)N1C[C@H]2CC[C@@H](C1)N(S(=O)(=O)c1ccccc1Cl)C2`, with -7.2%; and `CCC(O)Cn1nc(-c2ccc(C(=O)O)cc2)cc1-c1ccc(F)cc1` (stereo unspecified), with 38.05%; and `COc1c(CNCC(O)COc2ccc3c(c2)OCO3)c(C)nn1C` (stereo unspecified), with 21.5%. Then `Cc1csc(N2CCCN(C(=O)CCN3CCCC3=O)CC2)n1`, with -21.8%; and `CC(C)C(=O)N1CCCC(Cc2ncccn2)C1` (stereo unspecified), with 32.7%. Then `Cc1ccc(OCC(=O)NS(=O)(=O)Cc2ccccc2)cc1`, with 69.8%; and `Cc1ccc(S(=O)(=O)c2ncccc2CN2CCOCC2)cc1`, with 37.8%; and `O=C(O)C(c1ccc(Cl)c(F)c1)N1CCN(Cc2ccccn2)CC1` (stereo unspecified), with 52.1%. For `Cc1ccc(N2CCCC(NCc3c(C)noc3C)C2)nn1` (stereo unspecified), the INHIBITION is -89%. Regarding `CCCNC(=O)NCc1ccccc1NS(=O)(=O)c1ccccc1`, the INHIBITION is on record as -24.7%. Then `CCOC(=O)CNC(=O)NCc1cccn1Cc1ccccc1C`, with -21.3%; and `O=C(c1cnccn1)N1CCCC(Cc2cccc3ncccc23)C1` (stereo unspecified), with 70.8%; and `COc1cc(CN(CCCN(C)C)Cc2ccccn2)cc2c1OCO2`, with 18.9%. For `Cn1ccnc(Sc2cccc(C#N)c2)c1=O`, the INHIBITION is 15%. For `Clc1ccc(N2CCC(OCC3CCCCO3)CC2)nc1` (stereo unspecified), the INHIBITION is listed as 34.5%. For `Cc1cncc(C(=O)N2CCN(c3cnn(C)c(=O)c3)CC2)c1`, the INHIBITION is -5.52%.

These data come from ChEMBL document CHEMBL4513216, “Probing the Open Global Health Chemical Diversity Library for Multistage-Active Starting Points for Next-Generation Antimalarials” (ACS Infect Dis, 2020).
